# From the supplement of paper PMC4022240
# ± gives the standard deviation.
# Legend:
# Assay in all cases: peptide microarray binding signal (635 nm), min-max normalized on array (fraction of array maximum); higher = stronger binding
# Conditions in all cases: peptide region: H2B 7-19
# [1] = biological target: T1, HaloTag-ATRX ADD domain (163-292)
# T1 chain: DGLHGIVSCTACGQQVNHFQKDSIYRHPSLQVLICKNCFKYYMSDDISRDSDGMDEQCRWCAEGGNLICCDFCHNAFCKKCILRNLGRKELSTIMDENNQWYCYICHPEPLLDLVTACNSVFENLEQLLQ
# Description: (§1)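 Histone 13-mer peptides were synthesized as cellulose conjugates with a C-terminal 20-atom PEG linker and printed in triplicate on nitrocellulose. The sequence given is the unmodified backbone; PTMs (Kme1/2/3, Kac, Sph/Tph, Rme/Rme2a/Rme2s, Rcit) are listed in the label and the 'peptide modifications' condition. Slides were probed at 4 °C for 1 h with biotin-labelled (HQ)5-HaloTag reader fusions (ATRX-ADD, ING2-PHD) then streptavidin-Alexa647, or with rabbit histone antibodies then anti-rabbit Alexa647. The mean 635 nm signal of the triplicate spots was scaled 0-1 between the lowest and highest values on each array.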
# [2] = biological target: HaloTag-ING2 PHD (mouse Ing2 200-280)
# Description: as §1
# [3] = biological target: anti-H3K4me3 antibody ab8580
# Description: as §1
# [4] = biological target: anti-H3K9me3 antibody ab8898
# Description: as §1
# [5] = peptide modifications: H2BK11ac H2BK15ac, binder concentration: 1:2,000 dilution
# [6] = peptide modifications: H2BK11ac H2BK15ac, binder concentration: 1:10,000 dilution
# [7] = peptide modifications: H2BK15ac, binder concentration: 1:2,000 dilution
# [8] = peptide modifications: H2BK15ac, binder concentration: 1:10,000 dilution
# [9] = peptide modifications: H2BK11ac H2BK12ac, binder concentration: 1:2,000 dilution
# [10] = peptide modifications: H2BK11ac H2BK12ac, binder concentration: 1:10,000 dilution
# [11] = peptide modifications: H2BK12ac H2BS14ph H2BK16ac, binder concentration: 1:2,000 dilution
# [12] = peptide modifications: H2BK12ac H2BS14ph H2BK16ac, binder concentration: 1:10,000 dilution
# [13] = peptide modifications: H2BK11ac H2BS14ph H2BK15ac H2BK16ac, binder concentration: 1:2,000 dilution
# [14] = peptide modifications: H2BK11ac H2BS14ph H2BK15ac H2BK16ac, binder concentration: 1:10,000 dilution
binder,measurement,setting,value
APAPKKGSKKAVT [H2B 7-19 A P A P Kac K G S Kac K A V T],peptide microarray binding signal,"[1]; peptide modifications: H2BK11ac H2BK15ac, binder concentration: 50 nM",0.00295 ± 3.3e-05
same,peptide microarray binding signal,"[1]; peptide modifications: H2BK11ac H2BK15ac, binder concentration: 500 nM",0.00457 ± 5.4e-05
same,peptide microarray binding signal,"[2]; peptide modifications: H2BK11ac H2BK15ac, binder concentration: 10 nM",0.00686 ± 0.00014
same,peptide microarray binding signal,"[2]; peptide modifications: H2BK11ac H2BK15ac, binder concentration: 100 nM",0.0056 ± 0.00049
same,peptide microarray binding signal,[3]; [5],0.00319 ± 0.0012
same,peptide microarray binding signal,[3]; [6],0.000913 ± 2.8e-05
same,peptide microarray binding signal,[4]; [5],0.00104 ± 1.4e-05
same,peptide microarray binding signal,[4]; [6],0.0015 ± 4.4e-05
APAPKKGSKKAVT [H2B 7-19 A P A P K K G S Kac K A V T],peptide microarray binding signal,"[1]; peptide modifications: H2BK15ac, binder concentration: 50 nM",0.00238 ± 6.4e-05
same,peptide microarray binding signal,"[1]; peptide modifications: H2BK15ac, binder concentration: 500 nM",0.00448 ± 0.00011
same,peptide microarray binding signal,"[2]; peptide modifications: H2BK15ac, binder concentration: 10 nM",0.00561 ± 0.00014
same,peptide microarray binding signal,"[2]; peptide modifications: H2BK15ac, binder concentration: 100 nM",0.0039 ± 0.00027
same,peptide microarray binding signal,[3]; [7],0.00308 ± 0.00021
same,peptide microarray binding signal,[3]; [8],0.000742
same,peptide microarray binding signal,[4]; [7],0.0006645 ± 5.9e-06
same,peptide microarray binding signal,[4]; [8],0.000807
APAPKKGSKKAVT [H2B 7-19 A P A P Kac Kac G S K K A V T],peptide microarray binding signal,"[1]; peptide modifications: H2BK11ac H2BK12ac, binder concentration: 50 nM",0.00411 ± 0.00015
same,peptide microarray binding signal,"[1]; peptide modifications: H2BK11ac H2BK12ac, binder concentration: 500 nM",0.0031 ± 0.001
same,peptide microarray binding signal,"[2]; peptide modifications: H2BK11ac H2BK12ac, binder concentration: 10 nM",0.00603 ± 0.00082
same,peptide microarray binding signal,"[2]; peptide modifications: H2BK11ac H2BK12ac, binder concentration: 100 nM",0.00822 ± 0.001
same,peptide microarray binding signal,[3]; [9],0.000245 ± 2.6e-06
same,peptide microarray binding signal,[3]; [10],0.000913 ± 1.6e-05
same,peptide microarray binding signal,[4]; [9],0.000906 ± 4.5e-05
same,peptide microarray binding signal,[4]; [10],0.00127 ± 1.3e-05
APAPKKGSKKAVT [H2B 7-19 A P A P K Kac G Sph K Kac A V T],peptide microarray binding signal,"[1]; peptide modifications: H2BK12ac H2BS14ph H2BK16ac, binder concentration: 50 nM",0.00194 ± 3.1e-05
same,peptide microarray binding signal,"[1]; peptide modifications: H2BK12ac H2BS14ph H2BK16ac, binder concentration: 500 nM",0.00229 ± 3.3e-05
same,peptide microarray binding signal,"[2]; peptide modifications: H2BK12ac H2BS14ph H2BK16ac, binder concentration: 10 nM",0.00358 ± 0.00017
same,peptide microarray binding signal,"[2]; peptide modifications: H2BK12ac H2BS14ph H2BK16ac, binder concentration: 100 nM",0.00198 ± 0.00015
same,peptide microarray binding signal,[3]; [11],0.000831 ± 0.00011
same,peptide microarray binding signal,[3]; [12],0.000628 ± 6.7e-06
same,peptide microarray binding signal,[4]; [11],0.000362 ± 6.3e-06
same,peptide microarray binding signal,[4]; [12],0.00075 ± 1.6e-05
APAPKKGSKKAVT [H2B 7-19 A P A P Kac K G Sph Kac Kac A V T],peptide microarray binding signal,"[1]; peptide modifications: H2BK11ac H2BS14ph H2BK15ac H2BK16ac, binder concentration: 50 nM",0.00323 ± 0.00013
same,peptide microarray binding signal,"[1]; peptide modifications: H2BK11ac H2BS14ph H2BK15ac H2BK16ac, binder concentration: 500 nM",0.00167 ± 0.00033
same,peptide microarray binding signal,"[2]; peptide modifications: H2BK11ac H2BS14ph H2BK15ac H2BK16ac, binder concentration: 10 nM",0.00388 ± 8.9e-05
same,peptide microarray binding signal,"[2]; peptide modifications: H2BK11ac H2BS14ph H2BK15ac H2BK16ac, binder concentration: 100 nM",0.00269 ± 0.00017
same,peptide microarray binding signal,[3]; [13],0.000245 ± 1e-05
same,peptide microarray binding signal,[3]; [14],0.0012 ± 4.3e-05
same,peptide microarray binding signal,[4]; [13],0.000529 ± 1.3e-05
same,peptide microarray binding signal,[4]; [14],0.000865 ± 1.8e-05
